Assay results taken from PubChem BioAssay (Tox21).
Records with an inconclusive call do not appear. A number with no mark means an inactive call. Activity calls are given as the source filed them. Calls come from the whole dose curve.

target: Peroxisome proliferator-activated receptor delta (Homo sapiens) (UniProt Q03181); experiment: qHTS assay to identify small molecule agonists of the peroxisome proliferator-activated receptor delta (PPARd) signaling pathway (AID 743212); details: HEK293H PPARd-UAS-bla, beta-lactamase FRET ratio, 17 h; series mostly up to 62.6 µM; activation: at the top concentration
Source text: U.S. Tox21 Program National Center for Advancing Translational Sciences [NCATS] NIH Chemical Genomics Center [NCGC] U.S. Environmental Protection Agency [EPA] National Institutes of Environmental Health Sciences [NIEHS] National Toxicology Program [NTP] U.S. Food and Drug Administration [FDA] Tox21 Assay Overview: The peroxisome proliferator-activated receptors (PPARs) are lipid-activated transcription factors of the nuclear receptor superfamily with three distinct subtypes namely PPAR alpha, PPAR delta (PPARd) and PPAR gamma. All these subtypes heterodimerizes with Retinoid X receptor (RXR) and have different physiological functions. […] To identify the compounds that activate PPAR-delta signaling, GeneBLAzer PPAR delta UAS-bla HEK293H cell line (Invitrogen, Carlsbad, CA, USA) containing a beta-lactamase reporter gene under the control of an Upstream Activator Sequence (UAS) was used to screen the Tox21 compound library.
Tox21 Assay Protocol Summary: PPARd-bla cells were dispensed at 3000 cells/6uL/well in 1536-well black wall/clear bottom plates using a Multidrop Combi (Thermo Fisher Scientific, Waltham, MA) dispenser. After the assay plates were incubated at 37 C and 5% CO2 for 5 h, 23 nL of compounds dissolved in DMSO, positive controls or DMSO only was transferred to the assay plate by a Pintool station (Kalypsys, San Diego, CA). The assay plates were incubated at 37C for 17 h. After 1 uL of LiveBLAzerTM B/G FRET substrate was added using a Bioraptr Flying Reagent Dispenser (FRD) workstation (Beckman Coulter, Indianapolis, IN, USA), the plates were incubated at room temperature for 2 h, and fluorescence intensity was measured by an Envision plate reader (PerkinElmer, Shelton, CT).
% is set by controls: 0 for no effect and ±100 for the full control effect; potency is the fitted concentration of half-maximal effect.

Peroxisome proliferator-activated receptor delta (Homo sapiens), sequence (Q03181 whole entry, looked up): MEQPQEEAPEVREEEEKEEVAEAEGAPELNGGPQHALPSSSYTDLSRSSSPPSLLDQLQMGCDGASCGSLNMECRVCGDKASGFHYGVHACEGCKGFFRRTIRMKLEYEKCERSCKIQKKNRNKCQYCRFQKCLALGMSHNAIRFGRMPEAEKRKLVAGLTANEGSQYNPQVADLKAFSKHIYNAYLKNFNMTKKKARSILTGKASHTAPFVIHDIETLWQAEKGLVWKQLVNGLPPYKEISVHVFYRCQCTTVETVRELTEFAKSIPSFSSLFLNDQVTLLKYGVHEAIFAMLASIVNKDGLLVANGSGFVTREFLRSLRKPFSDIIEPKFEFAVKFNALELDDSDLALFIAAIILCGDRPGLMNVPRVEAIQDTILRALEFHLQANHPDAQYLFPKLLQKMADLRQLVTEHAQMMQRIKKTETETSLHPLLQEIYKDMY

Row | Compound | activation | Potency
1 | CCC(C)(C)C(=O)OC1=C(c2ccc(Cl)cc2Cl)C(=O)OC12CCCCC2 | -6.81% | –
2 | Clc1ccc(CCC(Cn2ccnc2)Sc2c(Cl)cccc2Cl)cc1 (stereo not given) | 1.21% | –
3 | CC(C)[C@H](C(=O)O[C@H](C#N)c1cccc(Oc2ccccc2)c1)c1ccc(Cl)cc1 | 0.696% | –
4 | CN(C)CCc1c[nH]c2ccc(O)cc12 | -6.71% [at 81.1 µM] | –
5 | CCCCCCCCCCCCCCC(Br)C(=O)O (stereo not given) | – | 13.8 µM (active)
6 | Oc1ccc(C(c2ccc(O)cc2)(C(F)(F)F)C(F)(F)F)cc1 | -4.01% | –
7 | Cc1cc(C(C)(C)c2cc(C)c(O)c(C)c2)cc(C)c1O | 13.7% | –
8 | CN(C)C1CSSSC1 | -0.567% | –
9 | CC(Cc1ccc(C(C)(C)C)cc1)CN1C[C@@H](C)O[C@@H](C)C1 (stereo not given in full) | 10.5% | –
10 | ClC1=C(Cl)[C@]2(Cl)[C@H]3[C@H]([C@H]4C=C[C@H]3C4)[C@@]1(Cl)C2(Cl)Cl | -5.1% | –
11 | Cc1ccc(OP(=O)(Oc2ccccc2)Oc2ccccc2)cc1 | -0.923% [at 81.1 µM] | –
12 | CC(C)CC(C)N (stereo not given) | -0.827% | –
13 | O=C1c2ccccc2C(=O)C1C(=O)C(c1ccccc1)c1ccc(Cl)cc1 (stereo not given) | -5.99% | –
14 | Cc1cc(C)c(C2=C(OC(=O)CC(C)(C)C)C3(CCCC3)OC2=O)c(C)c1 | 4.35% [at 81.1 µM] | –
15 | NNC(=O)c1ccccc1 | -1.01% [at 81.1 µM] | –
16 | COP(=S)(OC)Oc1cc(Cl)c(Br)cc1Cl | 5.27% | –
17 | O=C(CCCN1CCC2(CC1)C(=O)NCN2c1ccccc1)c1ccc(F)cc1 | -4.46% | –
18 | COc1ccc(OC)c(CC(C)N)c1 (stereo not given) | 1.99% [at 81.1 µM] | –
19 | CCN(CC)c1c([N+](=O)[O-])cc(C(F)(F)F)c(N)c1[N+](=O)[O-] | 0.818% | –
20 | Clc1ccc(CO/N=C(\Cn2ccnc2)c2ccc(Cl)cc2Cl)c(Cl)c1 | 1.07% | –

Row | Compound | activation | Potency
21 | COc1cccc2c1C(=O)c1c(O)c3c(c(O)c1C2=O)C[C@@](O)(C(=O)CO)CC3OC1CC(N2CCOC(OC)C2)C(O)C(C)O1 (stereo not given in full) | -7.68% | –
22 | O=C/C(Cl)=C(/Cl)C(=O)O | – | inactive
23 | CC(C)(C)C(O)/C(=C\c1ccc(Cl)cc1Cl)n1cncn1 (stereo not given) | -11.3% [at 81.1 µM] | –
24 | FC(F)(F)c1cccc(C2=CCN(CCc3ccc4ccccc4c3)CC2)c1 | 3.79% | –
25 | OC(c1ccc(Cl)cc1)(c1ccc(Cl)cc1)C(Cl)(Cl)Cl | 0.197% | –
26 | [Cl][Sb]([Cl])[Cl] | -13% | –
27 | CCCCCCCCCBr | 1.33% [at 81.1 µM] | –
28 | CC(=O)OC1(c2ccccc2)CCN(CCc2ccccc2)CC1 | -4.21% [at 81.1 µM] | –
29 | COP(=O)(OC)SCn1c(=O)oc2cc(Cl)cnc21 | 0.501% | –
30 | CC(C)OC(=S)S | 1.96% | –
31 | c1ccc(Nc2ccc3ccccc3c2)cc1 | – | inactive
32 | O=C(O)C1C2CCC(O2)C1C(=O)O (stereo not given) | – | inactive
33 | CCc1nn(C)c(C(=O)NCc2ccc(C(C)(C)C)cc2)c1Cl | -6.64% | –
34 | CC(=O)c1cc(C(C)(C)C)cc2c1CCC2(C)C | 4.3% | –
35 | ClC(Cl)=C(c1ccc(Cl)cc1)c1ccc(Cl)cc1 | 8.52% [at 81.1 µM] | –
36 | Fc1cccc(Cl)c1CCl | 0.173% | –
37 | C[C@]12Cc3nonc3C[C@@H]1CC[C@@H]1[C@@H]2CC[C@@]2(C)[C@H]1CC[C@]2(C)O | -8.47% | –
38 | Oc1ccc(C2(c3ccc(O)cc3)CCCCC2)cc1 | -8.44% | –
39 | Fc1ccc(Oc2ccnc3cc(Cl)cc(Cl)c23)cc1 | -7.29% | –
40 | C[C@H]1CC[C@@H]2[C@@H](C)[C@H]3[C@H](C[C@H]4[C@@H]5CC=C6CC(O[C@@H]7O[C@H](CO)[C@H](O)[C@H](O[C@@H]8O[C@H](CO)[C@@H](O)[C@H](O)[C@H]8O)[C@H]7O[C@H]7O[C@@H](C)[C@H](O)[C@@H](O)[C@H]7O)CC[C@]6(C)[C@H]5CC[C@]34C)N2C1 (stereo not given in full) | -0.136% [at 81.1 µM] | –
